Vaccinia pol inh: blocks vaccinia virus processive DNA synthesis; in vitro processive DNA synthesis, absorbance read-out; stronger effect = lower value; normalized absorbance, % (no concentration beside the values); 46,000 compounds, 0.94% hits; in the data active = normalized absorbance mostly below about 85%, no sharp cut-off; inactive = mostly above about 86%
* marks the source's active call; other numbers are inactive results; ! = not active in a repeat. Only a selection was taken, and hits are over-represented in it overall.

SMILES	Vaccinia pol inh
O=C(NC1=NCCCCCN1)c1ccccc1Cl	100.3
C=Cc1c(C)c2cc3[nH]c(cc4nc(cc5nc(cc1[nH]2)C(C)=C5CCC(=O)O)C(CCC(=O)O)=C4C)c(C)c3C=C	21.7*
O=C1NC(=Nc2ccccc2)S/C1=C\c1ccccc1	87.5
CCN(C(=O)Cn1cccc1C1=NC(c2ccccc2)CO1)c1cccc(C)c1 (centres undefined)	103.8
CN(C)S(=O)(=O)c1ccc(C(=O)Nc2nccs2)cc1	96.9
O=C1NC(=Nc2ccccc2)SC1Cc1ccccc1Cl (centres undefined)	101.4
Oc1c(Cl)cc(Cl)cc1/C=N/c1ccnn1-c1ccccc1	90.1
CC1CCCCN1CCNC(=O)c1ccc2c(Cl)c3c(nc2c1)CCCC3 (centres undefined)	90.7
COc1cc2nc(-n3nc(C)cc3C)n3nc(-c4ccccc4)nc3c2cc1OC	93.2
CC(CC1CC(C)(C)OC1=O)c1nc(=S)[nH][nH]1 (centres undefined)	96.2
CCc1ccc(CNC(=O)COc2cc(=O)n(C)c3ccccc23)cc1	88.0
CCN(CC)S(=O)(=O)c1ccc(C(=O)Nc2nccs2)cc1	85.6*
N#CC1=C(c2ccccc2)COC1=O	94.0
O=C(CCCCn1c(=O)[nH]c2ccsc2c1=O)NCc1ccccc1	96.4
O=C1c2ccccc2NC(c2cccc(O)c2)N1O (centres undefined)	95.9
Cc1cccc(Oc2ccc(NC(=O)CCCC(=O)O)cc2)c1	95.8
N#Cc1c(-c2ccco2)cc(-c2cccs2)nc1OCc1ccc(F)cc1	89.0
CCCCN(C)C(=O)c1[nH]c2ccccc2c1Sc1ccc(Cl)cc1	103.4
Cc1cccc2nc(CSC(=S)NCc3cccnc3)cn12	72.2*
Cc1ccc2cc3cc(C(=O)NCCCN4CCCCCC4)sc3nc2c1	66.0*
Cc1cc(-c2nn(C)c(=O)c3ccccc23)cc(C)c1OCC(=O)NN	105.8
CN1CCN(c2cc(-c3ccccc3)nc3ccccc23)CC1	78.9*
CCCc1c(C(=O)NCc2ccc3c(c2)OCO3)cnn1-c1ccccc1	99.5
Brc1ccccc1[C@@H]1Nc2ccccc2[C@@H]2C=CC[C@@H]21	100.1
CC1(C)Cc2c(c(N3CCOCC3)nc3sc4c(Cl)nnnc4c23)CS1	104.1
SMILES	Vaccinia pol inh
O=c1[nH]c(SCc2ccc(C(F)(F)F)cc2)nc2c1cnn2-c1ccccc1	97.9
Cc1cc(Nc2ccccc2)nc(Nc2ccccc2)n1	100.0
CC(=C\c1ccccc1)/C=C1/SC(=O)NC1=O	99.3
CCc1nnc2c3ccccc3nc(-c3ccncc3)n12	64.7
O=C(O)CCc1nc2ccc(C(=O)O)cc2[nH]1	99.5
CCOC(=O)C1=CNc2ccccc2S1	94.9
CCOc1ccc(N)cc1OCC	101.1
Cc1cc(C)nc(NC2=NCCN2)n1	48.1*
CCSc1nnc(CSc2ncccn2)n1-c1cccc(C(F)(F)F)c1	105.9
Cc1cc(N=Cc2cc(Cl)cc(Cl)c2O)no1	56.3*
c1ccc(CNc2ccc3c(ccc4c5ccccc5[nH]c34)n2)cc1	54.1*
CCC(O)C#CCN1CCN(C)CC1 (centres undefined)	99.1
Cc1ccc(C)n1-c1cccc(C(=O)O)c1	11.4*
COc1ccc2c(c1)[C@@]1(C)CCC[C@](C)(CO)C1CC2 (some centres undefined)	100.2
CNC(=O)COc1ccc(NC(=O)CCn2nc(-c3ccc(Cl)cc3)c3ccccc3c2=O)cc1	100.3
CCOC(=O)c1c(-c2ccc(Cl)cc2)nn2c1NCN(CCc1ccccc1)C2	105.5
O=C(O)C1C2CC=CC2c2cc(Cl)cc3c2N1CC1CC=CC31 (centres undefined)	100.0
O=C(COC(=O)C12CC3CC(CC(C3)C1)C2)Nc1cc(F)ccc1F	99.5
CN(C1CCCCC1)S(=O)(=O)c1ccc(C(=O)Nc2nccs2)cc1	88.1
CN(C)c1ccc(C2=CC=CC(=C3C=CC(=[N+](C)C)C=C3)O2)cc1	39.3*
Cc1cccc2nc(CSC(=S)NCC3CCCO3)cn12 (centres undefined)	110.3
Oc1ccc(Br)cc1C=Nc1cc2c(cc1Br)OCCO2	99.8
Cc1cc(Oc2ccccc2)nc(SCc2ccccc2)n1	101.0
Oc1c(Cl)cc(Cl)cc1C=Nc1ccc2n[nH]nc2c1	102.5
O=C1CSC2(CCCCC2)N1Nc1ccccc1	100.6
SMILES	Vaccinia pol inh
CC1(C)CCCC2=C1CC(C(=O)O)C(C(=O)NCc1cccnc1)C2 (centres undefined)	104.9
COc1cc2nc(N3CCN(C(=O)c4ccco4)CC3)nc(N)c2cc1OC	85.0*!
CCCN(CCC)C(=O)/C=C/c1ccc(OC)c(OC)c1	97.6
Cc1cc(C)nc(N2Cc3ccccc3C2=N)n1	69.0*
CC1CCc2nc(SC3CC(=O)C4OCC3O4)nc(C(F)(F)F)c2C1 (centres undefined)	99.7
NC(=O)C12CCC3CC(CC(C3)C1)C2	96.8
O=S(=O)(Nc1ccc(O)cc1)c1ccc2ccccc2c1	100.6
COc1ccc(-c2ccc(OC)cc2C(=O)NN)cc1	100.7
CCC1CCCCN1C(=O)C1=CC(c2ccc(OC)cc2)=NS(=O)(=O)N1C (centres undefined)	87.4
CCCc1nc2ccccc2n1CC(=O)c1ccc(F)cc1	101.3
CCOC(=O)C1=C(NN(C)c2ccccc2)C(=O)N(C)C1	99.9
COc1cc2c(cc1OC)C(c1ccccc1)N(C(=O)c1oc3ccccc3c1C)CC2 (centres undefined)	80.3
COc1cc2c(cc1OC)CN(C(=O)c1ccco1)CC2	102.0
COc1cc(Br)cc(C=Nc2ccccc2)c1O	110.8
C[n+]1c2cc(N)ccc2cc2ccc(N)cc21	10.5*
Cc1cccc(C(=O)NCC(=O)OCc2ccc(F)cc2)c1	96.5
O=C(CSc1nc2ccccc2[nH]1)Nc1cccc(Oc2ccccc2)c1	90.3
COC(=O)[C@@]1(C)CCCC2(C)c3ccc(C(C)C)cc3CCC21 (some centres undefined)	100.0
Cc1c(CN(C)C)c2c(n1Cc1ccccc1)C(=O)c1ccc(Br)cc1-2	68.3*
CN1CCN(c2cc(-c3ccncc3)nc3ccccc23)CC1	83.0
CN(C)CCN(C(=O)c1ccco1)c1nc2cc3c(cc2s1)OCO3	60.6*
COc1ccc(C2=NS(=O)(=O)N(C)C(C(=O)N3CCC(C(N)=O)CC3)=C2)cc1	69.6*
O=C(O)C1Nc2ccccc2C2C=CCC12 (centres undefined)	9.8*
CNC(=O)COc1ccc(-c2nn(C)c(=O)c3ccccc23)cc1	76.2*
Cc1cc(C(=O)N2CCN(C3c4ccccc4-c4ccccc43)CC2)c(C)o1	96.0
CCC(C)n1c(=O)[nH][nH]c1=S (centres undefined)	101.3
Cc1cccc2nc(CSCc3ccco3)cn12	79.8
CCN(Cc1ccccc1)C(=O)c1cc2c(s1)-c1ccc(Cl)cc1SC2	105.0
N#Cc1ccc(CSc2nc(-c3cccs3)c3c(c2C(=O)O)CCCC3)cc1	99.6
N#Cc1ccccc1NC(=O)c1cccc(C(F)(F)F)c1	96.9

High-throughput results (PubChem)
